Data as given in PubChem BioAssay (EPA / NIEHS).
Calls of active or inactive are those of the source. The calls were made as follows: active = hit-call score of the fitted dose curve at least 0.9, where 1 is the maximum; inactive = score below 0.9.

Key:
Details in all cases: mRNA level, 48 h; actives raise or lower the signal
[1] = read-out: CYP2C9 (gene 1559); assay: LTEA_HepaRG_CYP2C9: Life Technologies and Expression Analysis (LTEA) Assay for CYP2C9 using HepaRG (AID 2283484)
How it was run: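 CYP2C9 transcript level, quantified by TaqMan qRT-PCR against three housekeeping genes, was fitted bidirectionally relative to 0.5% DMSO. HepaRG cultures were treated 48 h, in duplicate, at eight half-log concentrations topping at 100 uM.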

[2] = read-out: CYP2E1 (gene 1571); assay: LTEA_HepaRG_CYP2E1: Life Technologies and Expression Analysis (LTEA) Assay for CYP2E1 using HepaRG (AID 2283485)
How it was run: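 CYP2E1 transcript measured by Fluidigm qRT-PCR against three housekeeping genes in human HepaRG cells treated 48 h (top 100 uM, half-log steps, 0.5% DMSO vehicle). Gain or loss fitted relative to DMSO baseline.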

[3] = read-out: CYP4A11 (gene 1579); assay: LTEA_HepaRG_CYP4A11: Life Technologies and Expression Analysis (LTEA) Assay for CYP4A11 using HepaRG (AID 2283486)
How it was run: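 Human hepatic HepaRG cultures receive duplicate 48 h exposures across a concentration-response series topping at 100 uM. Expression changes in CYP4A11 are measured by qRT-PCR relative to DMSO controls.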

[4] = read-out: Cytochrome P450 3A4 (Homo sapiens) (UniProt P08684); assay: LTEA_HepaRG_CYP3A4: Life Technologies and Expression Analysis (LTEA) Assay for CYP3A4 using HepaRG (AID 2283487)
How it was run: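 HepaRG, 48 h exposure, 8-pt CRC from 100 uM (half-log), 0.5% DMSO, duplicates; serum-free induction medium. Readout: CYP3A4 mRNA, qRT-PCR, ACTB/GAPDH/POLR2A normalization. Bidirectional fit vs DMSO.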

[5] = read-out: DNA damage-inducible transcript 3 (DDIT3), DDIT3 (gene 1649); assay: LTEA_HepaRG_DDIT3: Life Technologies and Expression Analysis (LTEA) Assay for DNA damage-inducible transcript 3 (DDIT3) using HepaRG (AID 2283488)
How it was run: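 DDIT3 transcript was quantified by qRT-PCR with ACTB/GAPDH/POLR2A normalization after 48 h chemical treatment of differentiated HepaRG cells in 0.5% DMSO. Dosing was eight-point, half-log, top 100 uM, duplicate wells. Curves fitted bidirectionally versus DMSO.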

[6] = read-out: Pro-epidermal growth factor (Homo sapiens) (UniProt P01133); assay: LTEA_HepaRG_EGF: Life Technologies and Expression Analysis (LTEA) Assay for Epidermal growth factor (EGF) using HepaRG (AID 2283489)
How it was run: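 Concentration-response mRNA assay: HepaRG cells dosed 48 h (max 100 uM, 0.5% DMSO), EGF measured by qRT-PCR and normalized to ACTB/GAPDH/POLR2A.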

[7] = read-out: Cytochrome P450 3A7 (Homo sapiens) (UniProt P24462); assay: LTEA_HepaRG_CYP3A7: Life Technologies and Expression Analysis (LTEA) Assay for CYP3A7 using HepaRG (AID 2283492)
How it was run: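 qRT-PCR of CYP3A7 in HepaRG lysates after 48 h treatment; concentration-response (8 points, max 100 uM) analysed bidirectionally relative to 0.5% DMSO controls.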

[8] = read-out: Early growth response protein 1 (EGR1) transcription factor, EGR1 (gene 1958); assay: LTEA_HepaRG_EGR1: Life Technologies and Expression Analysis (LTEA) Assay for Early growth response protein 1 (EGR1) transcription factor using HepaRG (AID 2283490)
How it was run: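 EGR1 transcript levels quantified by qRT-PCR (Fluidigm arrays) against three housekeeping genes after 48 h chemical exposure of HepaRG cells. Eight-point half-log series topping at 100 uM, 0.5% DMSO vehicle, analyzed for gain or loss.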

[9] = read-out: Ezrin (EZR), EZR (gene 7430); assay: LTEA_HepaRG_EZR: Life Technologies and Expression Analysis (LTEA) Assay for Ezrin (EZR) using HepaRG (AID 2283491)
How it was run: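 Read-out is EZR transcript level by qRT-PCR, normalized to three housekeeping genes and fitted bidirectionally against the DMSO control. Human HepaRG cells received test chemicals for 48 h at eight half-log concentrations up to 100 uM in 0.5% DMSO.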

[10] = read-out: CYP3A5 (gene 1577); assay: LTEA_HepaRG_CYP3A5: Life Technologies and Expression Analysis (LTEA) Assay for CYP3A5 using HepaRG (AID 2283493)
How it was run: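 mRNA levels were quantified by qRT-PCR on Fluidigm arrays and normalized to three housekeeping genes. Differentiated HepaRG cells received 48 h exposure (top 100 uM, half-log steps, 0.5% DMSO vehicle, duplicate); bidirectional fitting versus DMSO.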

Measured: AC50

Cytochrome P450 3A7 (Homo sapiens), sequence (P24462 whole entry, looked up): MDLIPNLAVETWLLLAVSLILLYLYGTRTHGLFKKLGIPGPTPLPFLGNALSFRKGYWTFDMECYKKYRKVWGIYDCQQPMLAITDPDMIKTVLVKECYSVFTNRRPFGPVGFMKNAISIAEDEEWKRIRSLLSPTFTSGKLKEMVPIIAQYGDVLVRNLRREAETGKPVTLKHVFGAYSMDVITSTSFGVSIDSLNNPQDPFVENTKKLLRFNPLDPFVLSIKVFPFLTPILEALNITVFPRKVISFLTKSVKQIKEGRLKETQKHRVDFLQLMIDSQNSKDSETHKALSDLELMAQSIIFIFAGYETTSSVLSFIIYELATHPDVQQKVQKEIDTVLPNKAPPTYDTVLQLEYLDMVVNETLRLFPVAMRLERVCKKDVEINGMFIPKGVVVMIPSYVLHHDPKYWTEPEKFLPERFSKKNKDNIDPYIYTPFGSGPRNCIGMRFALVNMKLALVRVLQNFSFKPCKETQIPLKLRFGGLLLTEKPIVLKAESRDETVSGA
Cytochrome P450 3A4 (Homo sapiens), sequence (P08684 whole entry, looked up): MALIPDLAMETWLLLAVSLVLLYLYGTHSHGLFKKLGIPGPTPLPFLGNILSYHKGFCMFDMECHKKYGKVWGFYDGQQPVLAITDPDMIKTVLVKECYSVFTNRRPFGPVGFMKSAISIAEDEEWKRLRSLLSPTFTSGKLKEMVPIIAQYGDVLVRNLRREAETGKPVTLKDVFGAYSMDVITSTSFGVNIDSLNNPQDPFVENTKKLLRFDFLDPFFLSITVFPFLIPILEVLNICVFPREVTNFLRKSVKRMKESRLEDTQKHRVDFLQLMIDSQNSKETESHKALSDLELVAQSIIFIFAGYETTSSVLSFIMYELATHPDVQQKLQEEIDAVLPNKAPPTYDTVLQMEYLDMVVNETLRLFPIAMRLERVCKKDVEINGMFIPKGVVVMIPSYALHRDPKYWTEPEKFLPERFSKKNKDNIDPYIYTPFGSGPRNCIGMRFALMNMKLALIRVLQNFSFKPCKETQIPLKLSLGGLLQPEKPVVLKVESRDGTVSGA

CCCCCCCCN(C)C
inactive: [1] | [2] | [3] | [4] | [5] | [6] | [7]

OCC(CO)(CO)CO
inactive: [1] | [2] | [3] | [4] | [5] | [8] | [7]

c1ccc2ncccc2c1
inactive: [2] | [3] | [4] | [5] | [6] | [7]

Cn1cc[nH]c1=S
inactive: [1] | [2] | [3] | [5] | [6] | [8]

COc1cc(C(C)C)c2c(c1)S(=O)(=O)N(COc1cc(=O)n3cccc(OCCN4CCCCC4)c3n1)C2=O
inactive: [5] | [9]
active: [1] 23.6 µM | [2] 17.2 µM | [3] 20.8 µM | [4] 20.8 µM | [6] 8.03 µM | [7] 23.6 µM | [10] 20.9 µM

O=C(O)c1cccc(C(=O)O)c1
inactive: [1] | [2] | [3] | [4] | [5] | [6] | [7] | [10]

c1ccc(C(O[C@@H]2CCCN(CCc3ccc4c(c3)OCO4)C2)c2ccccc2)cc1
inactive: [6]
active: [1] 85.2 µM | [2] 50 µM | [3] 59.7 µM | [5] 63.6 µM | [10] 81.9 µM

OC[C@H]1O[C@@H]2O[C@H]3[C@H](O)[C@@H](O)[C@@H](O[C@H]4[C@H](O)[C@@H](O)[C@@H](O[C@H]5[C@H](O)[C@@H](O)[C@@H](O[C@H]6[C@H](O)[C@@H](O)[C@@H](O[C@H]7[C@H](O)[C@@H](O)[C@@H](O[C@H]1[C@H](O)[C@H]2O)O[C@@H]7CO)O[C@@H]6CO)O[C@@H]5CO)O[C@@H]4CO)O[C@@H]3CO
inactive: [1] | [2] | [3] | [5] | [6] | [8] | [9] | [7]

CCCc1ccccc1
inactive: [1] | [2] | [3] | [4] | [5] | [6] | [7]

O=S1(=O)CCCO1
inactive: [1] | [2] | [3] | [4] | [5] | [6] | [7]

OC(Cn1cncn1)(Cn1cncn1)c1ccc(F)cc1F
inactive: [1] | [2] | [3] | [4] | [5] | [6] | [7] | [10]

c1ccc2cc3ccccc3cc2c1
inactive: [1] | [3] | [4] | [5] | [6]
active: [2] 50 µM | [7] 13.2 µM

NNC(=O)c1ccncc1
inactive: [1] | [2] | [3] | [4] | [5] | [6] | [7]

Cc1ccc(S(=O)(=O)NC(=O)NN2CCCCCC2)cc1
inactive: [5] | [6] | [8] | [9]

CCCCCOC(C)=O
inactive: [1] | [2] | [3] | [4] | [5] | [6] | [7]

CC(C)CC(C)O (stereo not given)
inactive: [1] | [2] | [3] | [4] | [5] | [6] | [7] | [10]

NC(=O)N1c2ccccc2C=Cc2ccccc21
active: [2] 41.8 µM
inactive: [1] | [3] | [5] | [6] | [8] | [9]

CCCCCCCC1CCC(=O)O1 (stereo not given)
inactive: [5] | [6]

OCCOCCOCCO
inactive: [1] | [2] | [3] | [4] | [5] | [6] | [7]

CCCCCCCCCC
inactive: [1] | [2] | [3] | [4] | [5] | [6] | [7]
